# This is one part of a sample in which the strongest signals are shown more often than they occur.
# B1: MFG-E8 (Homo sapiens), Q08431 (protein)
# chain: MPRPRLLAALCGALLCAPSLLVALDICSKNPCHNGGLCEEISQEVRGDVFPSYTCTCLKGYAGNHCETKCVEPLGLENGNIANSQIAASSVRVTFLGLQHWVPELARLNRAGMVNAWTPSSNDDNPWIQVNLLRRMWVTGVVTQGASRLASHEYLKAFKVAYSLNGHEFDFIHDVNKKHKEFVGNWNKNAVHVNLFETPVEAQYVRLYPTSCHTACTLRFELLGCELNGCANPLGLKNNSIPDKQITASSSYKTWGLHLFSWNPSYARLDKQGNFNAWVAGSYGNDQWLQVDLGSSKEVTGIITQGARNFGSVQFVASYKVAYSNDSANWTEYQDPRTGSSKIFPGNWDNHSHKKNLFETPILARYVRILPVAWHNRIALRLELLGC
# Assays:
# Experiment in all cases: glycan array binding signal (z-score within array); higher = stronger binding
# Conditions in all cases: glycan notation: IUPAC condensed, linker removed
# [1] = target: Fuc(a1-2)Gal(b1-3)GlcNAc(b1-3)Gal(b1-4)Glc
# Procedure, shortened: (§1)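 Negative Z-scores can be read as non-binding. The Z-score is calculated within each array and then averaged across arrays of one protein sequence at different concentrations or buffers and across linkers. Arrays, 3228 in all, were curated from the Consortium for Functional Glycomics database and kept only where the protein sequence was available.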
# [2] = target: Fuc(a1-2)Gal(b1-3)GlcNAc(b1-3)[Gal(b1-4)GlcNAc(b1-6)]Gal(b1-4)Glc
# Procedure, shortened: as §1
# [3] = target: Fuc(a1-2)Gal(b1-3)[Fuc(a1-4)]GlcNAc(b1-2)Man(a1-3)[Fuc(a1-2)Gal(b1-3)[Fuc(a1-4)]GlcNAc(b1-2)Man(a1-6)]Man(b1-4)GlcNAc(b1-4)GlcNAc
# Procedure, shortened: as §1
# Fuc(a1-2)Gal(b1-4)Glc6S = target: Fuc(a1-2)Gal(b1-4)Glc6S
# Procedure, shortened: as §1
# [4] = target: Fuc(a1-2)Gal(b1-4)[Fuc(a1-3)]GlcNAc(b1-2)Man(a1-3)[Fuc(a1-2)Gal(b1-4)[Fuc(a1-3)]GlcNAc(b1-2)Man(a1-6)]Man(b1-4)GlcNAc(b1-4)GlcNAc
# Procedure, shortened: as §1
# [5] = target: Fuc(a1-2)Gal(b1-4)[Fuc(a1-3)]GlcNAc(b1-2)[Fuc(a1-2)Gal(b1-4)[Fuc(a1-3)]GlcNAc(b1-4)]Man(a1-3)[Fuc(a1-2)Gal(b1-4)[Fuc(a1-3)]GlcNAc(b1-2)Man(a1-6)]Man(b1-4)GlcNAc(b1-4)GlcNAc
# Procedure, shortened: as §1
# [6] = target: Fuc(a1-2)[Gal(a1-3)]Gal(b1-3)GlcNAc(b1-2)Man(a1-3)[Fuc(a1-2)[Gal(a1-3)]Gal(b1-3)GlcNAc(b1-2)Man(a1-6)]Man(b1-4)GlcNAc(b1-4)[Fuc(a1-6)]GlcNAc
# Procedure, shortened: as §1
# [7] = target: Fuc(a1-2)[GalNAc(a1-3)]Gal
# Procedure, shortened: as §1
# [8] = target: Gal(a1-3)Gal(b1-4)GlcNAc(b1-3)GalNAc
# Procedure, shortened: as §1
# [9] = target: Gal(b1-3)GalNAc(b1-3)Gal(a1-4)Gal(b1-4)Glc
# Procedure, shortened: as §1
# [10] = target: Gal(b1-3)GalNAc(b1-4)[Neu5Ac(a2-3)]Gal(b1-4)Glc
# Procedure, shortened: as §1
# [11] = target: Gal(b1-3)GlcNAc(b1-3)Gal(b1-4)GlcNAc(b1-6)[Gal(b1-3)GlcNAc(b1-3)]Gal(b1-4)Glc
# Procedure, shortened: as §1
# [12] = target: Gal(b1-3)GlcNAc(b1-6)Gal(b1-4)GlcNAc
# Procedure, shortened: as §1
# [13] = target: Gal(b1-3)[Neu5Ac(b2-6)]GalNAc
# Procedure, shortened: as §1
# Gal(b1-4)GlcNAc = target: Gal(b1-4)GlcNAc
# Procedure, shortened: as §1
# Gal3S(b1-4)Glc6S = target: Gal3S(b1-4)Glc6S
# Procedure, shortened: as §1
# Gal6S(b1-3)GlcNAc6S = target: Gal6S(b1-3)GlcNAc6S
# Procedure, shortened: as §1
# GlcA(b1-3)GlcNAc = target: GlcA(b1-3)GlcNAc
# Procedure, shortened: as §1
# [14] = target: GlcNAc(a1-4)Gal(b1-4)GlcNAc(b1-3)Gal(b1-4)GlcNAc
# Procedure, shortened: as §1
# [15] = target: GlcNAc(b1-2)Gal(b1-3)GalNAc
# Procedure, shortened: as §1
# [16] = target: GlcNAc(b1-3)Gal(b1-3)GalNAc
# Procedure, shortened: as §1
# [17] = target: GlcNAc(b1-3)Gal(b1-4)GlcNAc
# Procedure, shortened: as §1
# [18] = target: Man(a1-2)Man(a1-6)[Man(a1-3)]Man(a1-6)[Man(a1-2)Man(a1-2)Man(a1-3)]Man(b1-4)GlcNAc(b1-4)GlcNAc
# Procedure, shortened: as §1
# Neu5Ac(a2-3)Gal = target: Neu5Ac(a2-3)Gal
# Procedure, shortened: as §1
# [19] = target: Neu5Ac(a2-3)Gal(b1-3)GalNAc(b1-4)[Neu5Ac(a2-3)]Gal(b1-4)Glc
# Procedure, shortened: as §1
# [20] = target: Neu5Ac(a2-3)Gal(b1-3)[Fuc(a1-4)]GlcNAc(b1-3)Gal(b1-3)[Fuc(a1-4)]GlcNAc
# Procedure, shortened: as §1
# [21] = target: Neu5Ac(a2-3)Gal(b1-4)GlcNAc(b1-3)Gal
# Procedure, shortened: as §1
# [22] = target: Neu5Ac(a2-3)Gal(b1-4)GlcNAc(b1-6)[Gal(b1-3)]GalNAc
# Procedure, shortened: as §1
# [23] = target: Neu5Ac(a2-3)Gal(b1-4)[Fuc(a1-3)]GlcNAc(b1-3)Gal(b1-4)GlcNAc
# Procedure, shortened: as §1
# [24] = target: Neu5Ac(a2-6)Gal(b1-4)GlcNAc(b1-2)Man(a1-3)[Neu5Ac(a2-6)Gal(b1-4)GlcNAc(b1-2)Man(a1-6)]Man(b1-4)GlcNAc(b1-4)GlcNAc
# Procedure, shortened: as §1
# [25] = target: Neu5Ac(a2-8)Neu5Ac(a2-3)Gal(b1-3)GalNAc(b1-4)[Neu5Ac(a2-8)Neu5Ac(a2-3)]Gal(b1-4)Glc
# Procedure, shortened: as §1
# Neu5Ac(b2-6)GalNAc = target: Neu5Ac(b2-6)GalNAc
# Procedure, shortened: as §1
# [26] = target: Neu5Gc(a2-3)Gal(b1-3)GlcNAc
# Procedure, shortened: as §1
# [27] = target: Neu5Gc(a2-3)Gal(b1-4)GlcNAc
# Procedure, shortened: as §1
# [28] = target: Neu5Gc(b2-6)Gal(b1-4)GlcNAc
# Procedure, shortened: as §1
binder,measurement,setting,value
B1,glycan array binding signal (z-score),[1],-0.126
same,glycan array binding signal (z-score),[2],-0.539
same,glycan array binding signal (z-score),[3],2.2
same,glycan array binding signal (z-score),Fuc(a1-2)Gal(b1-4)Glc6S,-0.507
same,glycan array binding signal (z-score),[4],2.88
same,glycan array binding signal (z-score),[5],2.94
same,glycan array binding signal (z-score),[6],-0.115
same,glycan array binding signal (z-score),[7],-0.746
same,glycan array binding signal (z-score),[8],-0.233
same,glycan array binding signal (z-score),[9],-0.572
same,glycan array binding signal (z-score),[10],-0.7
same,glycan array binding signal (z-score),[11],2.38
same,glycan array binding signal (z-score),[12],-0.672
same,glycan array binding signal (z-score),[13],0.07
same,glycan array binding signal (z-score),Gal(b1-4)GlcNAc,-0.753
same,glycan array binding signal (z-score),Gal3S(b1-4)Glc6S,6.38
same,glycan array binding signal (z-score),Gal6S(b1-3)GlcNAc6S,3.63
same,glycan array binding signal (z-score),GlcA(b1-3)GlcNAc,0.43
same,glycan array binding signal (z-score),[14],3.21
same,glycan array binding signal (z-score),[15],-0.68
same,glycan array binding signal (z-score),[16],0.268
same,glycan array binding signal (z-score),[17],-0.62
same,glycan array binding signal (z-score),[18],2.16
same,glycan array binding signal (z-score),Neu5Ac(a2-3)Gal,-0.156
same,glycan array binding signal (z-score),[19],1.61
same,glycan array binding signal (z-score),[20],1.24
same,glycan array binding signal (z-score),[21],0.052
same,glycan array binding signal (z-score),[22],-0.167
same,glycan array binding signal (z-score),[23],-0.126
same,glycan array binding signal (z-score),[24],1.09
same,glycan array binding signal (z-score),[25],-0.776
same,glycan array binding signal (z-score),Neu5Ac(b2-6)GalNAc,1.84
same,glycan array binding signal (z-score),[26],-0.636
same,glycan array binding signal (z-score),[27],1
same,glycan array binding signal (z-score),[28],-0.408

# Source: the supplement of paper PMC8728848
